Values without a mark were called inactive. Calls follow the shape of the dose curve; as a rule, active = well fitted curve in the direction sought with a large enough effect; inconclusive = small, poorly fitted or top-dose-only effect, or another doubt; inactive = no such curve, though single readings can be large or run the other way.
molecular target: Hexokinase-4 (Homo sapiens) + Glucokinase regulatory protein (Homo sapiens) (UniProt P35557+Q14397); experiment: qHTS assay for inhibitors of recombinant human GCK-GKRP interaction: ADP-Glo assay (AID 743206); conditions: ADP-Glo luminescence, 60 min; series mostly up to 76.9 µM; activity, positive = activation: at the top concentration
Sequence (P35557 whole entry, looked up): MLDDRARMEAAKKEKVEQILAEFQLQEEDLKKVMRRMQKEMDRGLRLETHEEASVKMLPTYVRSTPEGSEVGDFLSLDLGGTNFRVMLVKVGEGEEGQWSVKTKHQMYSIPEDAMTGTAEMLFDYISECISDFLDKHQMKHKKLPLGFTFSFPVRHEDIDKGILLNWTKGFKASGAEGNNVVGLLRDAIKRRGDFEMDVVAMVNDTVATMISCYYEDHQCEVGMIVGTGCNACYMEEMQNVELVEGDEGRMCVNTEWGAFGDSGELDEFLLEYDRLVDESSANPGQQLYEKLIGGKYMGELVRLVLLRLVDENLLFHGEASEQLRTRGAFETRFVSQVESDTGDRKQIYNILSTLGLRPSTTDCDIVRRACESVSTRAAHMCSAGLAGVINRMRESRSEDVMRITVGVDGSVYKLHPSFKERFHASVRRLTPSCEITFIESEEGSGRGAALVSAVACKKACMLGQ
Sequence (Q14397 whole entry, looked up): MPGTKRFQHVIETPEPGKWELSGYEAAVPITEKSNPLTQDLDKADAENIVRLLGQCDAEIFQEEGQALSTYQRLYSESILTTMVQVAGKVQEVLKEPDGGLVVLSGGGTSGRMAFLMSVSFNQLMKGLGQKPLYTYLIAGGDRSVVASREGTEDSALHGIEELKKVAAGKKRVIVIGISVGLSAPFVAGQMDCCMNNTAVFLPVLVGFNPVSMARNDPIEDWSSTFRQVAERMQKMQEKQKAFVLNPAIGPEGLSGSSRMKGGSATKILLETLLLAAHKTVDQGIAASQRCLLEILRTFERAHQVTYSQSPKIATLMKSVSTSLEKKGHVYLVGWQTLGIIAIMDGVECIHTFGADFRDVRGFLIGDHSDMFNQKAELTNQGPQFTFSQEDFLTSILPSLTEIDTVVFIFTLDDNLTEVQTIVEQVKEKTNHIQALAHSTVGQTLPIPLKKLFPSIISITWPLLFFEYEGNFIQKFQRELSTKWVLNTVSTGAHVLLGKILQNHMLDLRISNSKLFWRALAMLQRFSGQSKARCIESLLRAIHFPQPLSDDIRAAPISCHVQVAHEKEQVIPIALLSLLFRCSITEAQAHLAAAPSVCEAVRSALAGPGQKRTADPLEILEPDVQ
Excerpt: Glucokinase (GCK) is a glucose sensor in hepatocytes and pancreatic beta-cells. Hepatic GCK is regulated by glucokinase regulatory protein (GKRP), which is predominantly localized to the liver. GKRP binds to GCK inhibiting its activity in the fasting state while in the presence of glucose the GKRP is displaced. There is an additional layer of regulation by fructose 1-phosphate and fructose 6-phosphate, which inhibit and enhance the GCK-GKRP interaction, respectively. GCK plays a role in glucose homeostasis and there is an interest in the development of strategies to activate GCK to lower blood glucose levels in type 2 diabetes. To date the majority of effort has focused on direct activation of GCK and the assays developed herein look to activate GCK by inhibiting its binding to GKRP. A compound that inhibits the interaction of GCK with GKRP could be important for the treatment of diabetes and can also be used as a tool compound to further elucidate GCK-GKRP biology. To that end, we have developed a sensitive HTS biochemical assay where in GCK activity is coupled to luciferase to interrogate the GCK-GKRP interaction. This assay was screened against a small compound library to look for modulators of activity.
2 uL of 15 nM GST-GCK and 15 nM FLAG-GKRP proteins with 2 uM S6P (columns 1-2, 4-48; Millipore, Billerica, MA) are dispensed into Greiner, white solid-bottom 1536-well assay plates; columns 3 receive buffer without GCK as a control for maximum inhibition. Compounds (23 nL) are then transferred via Kalypsys pin tool equipped with 1536-pin array (10 nL slotted pins, V&P Scientific, San Diego, CA). The library compounds are in columns 5-48 and columns 1-4 serve as controls with DMSO in columns 1 and 3 and 26 mM 1:1.5 fold serial of gluckokinase activator (GKA-EMD) in column 2 and 26 mM of the glucokinase activator (GKA-EMD) in column 4. Following addition of compound, 1 uL of ATP […] is added, and the plate is incubated for 60 minutes at room temperature. The amount of ADP is then quantified by the ADP-Glo Kit (Promega, Madison, WI). First, 2 uL of the first kit reagent is added, and the reaction is incubated for 45 minutes; then, 4 uL of the second kit reagent are added and the reaction is incubated for 30 minutes at which time the luminescence is read on a Viewlux plate reader (Perkin-Elmer, Waltham, MA). The final concentration of reagents in the reaction are 0.4 mM ATP, 25 mM Hepes pH 7.6, 25 mM KCl, 2 mM MgCl2, 1 mM DTT, 0.025% BSA, 0.01% Tween 20, 5 mM glucose. Data are normalized to DMSO-treated control columns with (maximum signal) and without (minimum signal) enzyme.

| SMILES | activity, positive = activation [%] |
| --- | --- |
| N[C@@H](CCC(=O)N[C@H](CSN=O)C(=O)NCC(=O)O)C(=O)O | 2.35 |
| CC1=C(/C=C/C(C)=C/C=C/C(C)=C\C(=O)O)C(C)(C)CCC1 | 1.79 |
| NCCCNCCCCNCCCN | 2.93 |
| CC(C)NC[C@H](O)COc1ccc(CC(N)=O)cc1 | -0.759 |
| CCCc1c(OCCCOc2ccc(OCC(=O)O)cc2)ccc(C(C)=O)c1O | 6.24 |
| NCCS(=O)O | 5.79 |
| CC(=O)O[C@H]1CC2(C)[C@@H](C[C@@H](O)[C@H]3[C@@]4(C)CC[C@@H](O)[C@@H](C)[C@@H]4CC[C@@]32C)C1=C(CCC=C(C)C)C(=O)O (stereo not given in full) | 0.657 |
| N[C@@H](CS(=O)O)C(=O)O | 4.15 |
| Nc1nc2[nH]c(=O)cnc2c(=O)[nH]1 | -2.45 |
| COc1cc([C@@H]2c3cc4c(cc3[C@H](O)C3COC(=O)[C@@H]32)OCO4)cc(OC)c1OC (stereo not given in full) | 2.26 |
| Cc1cc(Cn2cnc3c2C[C@@H](C(=O)O)N(C(=O)C(c2ccccc2)c2ccccc2)C3)ccc1N | -1.95 |
| COc1ccc2c(c1)c(CC(=O)O)c(C)n2Cc1ccc(Cl)cc1 | -1.11 |
| CC1CCN(CC[C@H]2CCCN2S(=O)(=O)c2cccc(O)c2)CC1 | 1.25 |
| CC(C)(C)c1ccc(/C=C/C(=O)Nc2ccc3c(c2)OCCO3)cc1 | 1.96 |
| Cc1cc2c(cc1Cl)N(C(=O)Nc1ccnc3ccccc13)CC2 | 3.07 |
| CNc1cc(NS(=O)(=O)c2ccc(N)cc2)nc(NC)n1 | 4.47 |
| CO/N=C(\C(=O)N[C@@H]1C(=O)N2C(C(=O)O)=C(CSc3nc(=O)c(O)nn3C)CSC12)c1csc(N)n1 (stereo not given in full) | 4.87 |
| Nc1nc2ccc(Cl)cc2c2nc(-c3ccco3)nn12 | 2.52 |
| NCCCCN=C(N)N | -0.575 |
| c1ccc(C(NCc2cccnc2)(c2ccccc2)c2ccccc2)cc1 | 1.18 |

| SMILES | activity, positive = activation [%] |
| --- | --- |
| N[C@H](C(=O)O)[C@H](O)C(=O)O | 1.13 |
| NCC(O)(CS(=O)(=O)O)c1ccc(Cl)cc1 (stereo not given) | -1.94 |
| CCC(=O)N1CCN(C(=O)c2ccccc2)CC1 | 2.49 |
| N=C(N)c1ccccc1 | 2.98 |
| CC(=O)[C@H]1CCC2C3CC=C4C[C@@H](OS(=O)(=O)O)CC[C@]4(C)C3CC[C@@]21C (stereo not given in full) | -0.922 |
| Brc1c(Br)c(Br)c2[nH]cnc2c1Br | -1.34 |
| N[C@H](C(=O)O)[C@H]1C[C@@H]1C(=O)O | 3.09 |
| NC(N)=[N+]1CCc2ccccc2C1 | 0.818 |
| CC(=O)O[C@H]1Cc2ccccc2N(C(N)=O)c2ccccc21 | -0.0699 |
| N=C(N)c1ccc(N)cc1 | -2.81 |
| C=C1C[C@@]23CC[C@H]4[C@@](C)(CCC[C@@]4(C)C(=O)O)[C@@H]2CC[C@]1(O)C3 | 2.83 |
| O=C(O)C1CCCNC1 (stereo not given) | 4.77 |
| Nc1ncnc2c1nc(Br)n2C1OC2COP(=O)(O)O[C@@H]2C1O (stereo not given in full) | 5.53 |
| CN1CCN(c2nc3cc(C(F)(F)F)ccc3n3cccc23)CC1 | -2.1 |
| Cn1cc(C(=O)OCC2CCN(CCNS(C)(=O)=O)CC2)c2ccccc21 | 2.67 |
| CC(=O)N[C@@H](Cc1c[nH]c2ccccc12)C(=O)OCc1cc(C(F)(F)F)cc(C(F)(F)F)c1 | 2.49 |
| CCCOC(=O)c1c(-c2ccccc2)nc(CC)c(C(=O)SCC)c1CCC | 1.22 |
| O=C(O)Cc1ccc(O)c(O)c1 | 4.96 |
| N#CC(=C(\N)Sc1ccccc1N)/C(C#N)=C(/N)Sc1ccccc1N | 3.67 |
| COC(=O)C(C)(N)Cc1ccc(O)cc1 (stereo not given) | 1.16 |

Reference: PubChem BioAssay (NCATS)
